High-throughput results as filed in PubChem.
Rows were chosen to be rich in hits. Some 7.3% of all compounds tested hit in one or more screens of this group.
Tau fluor counter – counter-screen for tau fibril formation inhibitors. hit rate 0.93% among 280,000. Potency, µM (doses to about 57.7 µM), inactives show at the highest dose activity change, negative = decrease. tau K18 P301L Alexa594 fluorescence, heparin fibrillization; note: nearly all actives have a fitted effect of over 55% in size
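Human K18 P301L tau (15 uM unlabeled plus 0.24 uM Alexa 594-labeled, final) in 100 mM sodium acetate pH 7 was mixed with compound and 20 uM heparin and incubated 6 hr at 37 C.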
Tau fibril FP – inhibitors of human tau fibril formation | K18 P301L tau heparin fibrillization, Alexa594 FP, 6 h | Potency, µM (series often up to 57.7 µM), without a hit: top-dose activity, negative = inhibition, usual class: inhibitors | hit rate 0.39% among 280,000; note: nearly all actives have a fitted effect of over 55% in size
Target sequence (P10636 561-689 P618L limits assumed): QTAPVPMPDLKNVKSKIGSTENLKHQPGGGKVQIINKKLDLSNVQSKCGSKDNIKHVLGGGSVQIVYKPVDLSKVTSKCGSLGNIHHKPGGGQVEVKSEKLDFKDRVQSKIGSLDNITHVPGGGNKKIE
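Recombinant K18 P301L […], labeled with Alexa 594 at 0.24 uM over 15 uM unlabeled; heparin inducer 20 uM final; 37 C, 6 hr; FP endpoint.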
Gal4-VP16 FLuc – counter-screen for ROR gamma inhibitors: Gal4-VP16 reporter. Drosophila S2 Gal4-VP16 UAS-luciferase, luminescence, 20 h. Potency, µM (top dose mostly 53.6 µM), without a hit: at the highest dose activity, negative = inhibition, most hits filed as inhibitors. hit rate 3.5% among 310,000. AID 2546;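 note: Gal4-VP16 expression switched on by copper sulfate through the metallothionein promoter; nearly all actives have a fitted effect of over 50% in size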
Tau fibril ThT – blocks human tau fibril formation measured by thioflavin T; hit rate 2.1% among 270,000; recombinant tau K18 P301L, heparin-induced fibrillization, ThT fluorescence; Potency, µM (series often up to 57.4 µM), without a hit: top-dose activity, negative = inhibition, usual class: inhibitors; note: nearly all actives have a fitted effect of over 55% in size
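ThT emission at 510 nm, taken 1 hr after adding 30 uM dye, quantifies aggregates formed when 20 uM heparin acts on human tau K18 P301L for 6 hr at 37 C.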
RORg inh – ROR gamma (mouse) transcription inhibition | P51450 | Drosophila S2 Gal4-RORgamma UAS-luciferase reporter, 20 h | Potency, µM (titrated, usually from 53.6 µM), for the others: top-dose activity change, negative = inhibition, actives largely listed as inhibitors | hit rate 5.4% among 310,000 | AID 2551; note: nearly all actives have a fitted effect of over 60% in size
Target sequence (P51450 whole entry, looked up, the tested form may be a part): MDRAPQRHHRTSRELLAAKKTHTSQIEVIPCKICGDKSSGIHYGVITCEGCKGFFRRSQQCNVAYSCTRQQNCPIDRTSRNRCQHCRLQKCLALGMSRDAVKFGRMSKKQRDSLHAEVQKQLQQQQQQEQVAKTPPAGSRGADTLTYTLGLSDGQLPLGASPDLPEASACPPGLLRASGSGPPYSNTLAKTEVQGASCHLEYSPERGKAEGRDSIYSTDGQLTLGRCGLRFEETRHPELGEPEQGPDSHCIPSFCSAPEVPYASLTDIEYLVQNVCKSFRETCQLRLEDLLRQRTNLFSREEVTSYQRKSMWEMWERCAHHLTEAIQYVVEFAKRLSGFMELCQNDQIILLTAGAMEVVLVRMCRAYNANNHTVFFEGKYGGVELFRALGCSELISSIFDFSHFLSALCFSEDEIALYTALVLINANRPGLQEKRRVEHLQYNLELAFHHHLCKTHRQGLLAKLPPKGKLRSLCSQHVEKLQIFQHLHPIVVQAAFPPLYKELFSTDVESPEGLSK
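Drosophila Schneider cells stably carrying a metallothionein-driven Gal4 DBD–ROR gamma fusion and a UAS-Photinus luciferase reporter were exposed to compound for 1 hr, then induced with copper sulfate (700 uM final) for 20 hr at ambient temperature before luminescence reading.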
The depositor's hits bear a star; ? = inconclusive; . = no result shown; ! = not active in a repeat; [ ] = remark or other dose. Calls come from the whole dose curve; as a rule, active = well fitted curve in the direction sought with a large enough effect; inconclusive = small, poorly fitted or top-dose-only effect, or another doubt; inactive = no such curve, though single readings can be large; an effect the other way counts as inactive or inconclusive. % is set by controls: 0 for no effect and ±100 for the full control effect; potency is the fitted concentration of half-maximal effect.

SMILES	Tau fluor counter	Tau fibril FP	Gal4-VP16 FLuc	Tau fibril ThT	RORg inh
CCOC(=O)C(C)/C(C)=N/NC(=O)c1cc2ccccc2cc1O (configuration not stated)	?	-2%	13µM*	?	11µM*
COc1ccccc1N=Nc1nc(-c2ccccc2)c(-c2ccccc2)[nH]1	?	3%	5µM*	3.5µM*	3.2µM*
Cc1ccc(CSCCC(=O)NCc2ccc(F)cc2Cl)cc1	-15%	2%	.	-8%	.
NC(=O)c1cc(NC(=O)CCNS(=O)(=O)c2cccc(C(F)(F)F)c2)cc(C(N)=O)c1	.	.	0%	.	-12%
Cc1ccc(-n2nnnc2-c2cnn(-c3ccc(F)cc3)c2C(F)(F)F)cc1	-18%	-6%	22µM*	-8%	?
O=C(Nc1ccncc1)c1cc([N+](=O)[O-])ccc1Cl	-18%	3%	?	-14%	8.9µM*
Cn1c(/C=C/c2ccc(Br)cc2)c([N+](=O)[O-])c(=O)n(C)c1=O	.	.	-20%	.	11µM*
CCn1c(Sc2ccc([N+](=O)[O-])cn2)nnc1-c1ccco1	-6%	-5%	?	-5%	10µM*
Cc1nc2ccc(N=NN(C)C)cc2[nH]1	?	?	-9%	10µM*	1%
Cc1ccc(-n2c(C)cc(/C=N/NC(=O)c3ccncc3)c2C)cc1C	?	1%	?	?	4µM*
FC(F)Sc1ccc(NC(=S)NC(c2ccccc2)c2ccccc2)cc1	?	?	?	13%	7.1µM*
CCOC(=O)C1(Cc2ccccc2)CCN(Cc2nccn2CC)CC1	11%	-6%	?	9%	7.9µM*
CCN1CCc2nc3sc(C(=O)N4CCc5ccccc5C4)c(N)c3cc2C1	.	.	4%	.	12%
Cc1cccc(C(=O)Nc2sc3c(c2C#N)CCCCC3)c1	-5%	-3%	?	-13%	7.9µM*
CCCN=C(C)c1c(-c2ccccc2)[nH]n(-c2nc3ccccc3s2)c1=O	-12%	-4%	-25%	-7%	2.5µM*
COc1ccc(/C=N/Nc2cc(C)nc(-n3nc(C)cc3C)n2)c(OC)c1	?	?	0.28µM*	?	0.2µM*
CC(C)CNC(=S)N1CCN(C(c2ccccc2)c2ccccc2)CC1	-16%	-9%	?	-5%	13µM*
Oc1ccc(/C=N/Nc2nccnc2Cl)c(O)c1	-28%	10%	16µM*	?	?
O=C(CCCOc1ccccc1)Nc1ccncc1	4%	4%	?	7%	49%
Cc1nc2c(C(=O)NCCc3ccccc3)c[nH]n2c(=O)c1Cc1ccc(F)cc1Cl	-22%	3%	.	?	.
COc1ccc2[nH]c(=O)c(C(c3nnnn3CC3CCCO3)N3CCc4ccccc4C3)cc2c1 (configuration not stated)	-5%	-3%	-4%	-16%	-42%
Cc1cccc(OCc2nc(C#N)c(NCc3ccccc3Cl)o2)c1	?	2%	.	-10%	.
CCCCn1c(=O)[nH]c(=O)c2c1nc(Cn1ncc(Cl)c(Cl)c1=O)n2CCC	.	.	7.9µM*	.	16µM*
C[C@H]1C=CC(=O)C[C@H]1c1c(F)cccc1Cl	.	.	-14%	.	-4%
COc1ccc(S(=O)(=O)N2CCC(C)CC2)cc1OC	.	.	-7%	.	1%
SMILES	Tau fluor counter	Tau fibril FP	Gal4-VP16 FLuc	Tau fibril ThT	RORg inh
CC1CCCCN1S(=O)(=O)c1ccc(C(=O)Nc2ccccc2-c2nc3ccccc3s2)cc1 (configuration not stated)	0%	7%	1%	10%	-27%
Cc1ccc(CNC(=O)CSc2nc3ccsc3c(=O)n2-c2ccc(C(=O)O)cc2)cc1	-8%	7%	.	-2%	.
O=C(NC(=S)Nc1ccc2oc(=O)ccc2c1)c1cccc(Cl)c1	.	.	-10%	.	2.8µM*
O=C(N=Nc1c(O)[nH]c2ccc([N+](=O)[O-])cc12)c1ccccc1[N+](=O)[O-]	?	5%	5%	?	0%
O=C(NCCCN1CCOCC1)c1sc2cc(Cl)ccc2c1Cl	-7%	-3%	1%	-6%	-9%
O=C1CC[C@H](C(=O)N[C@@H]2C[C@H]2c2ccccc2)N1	.	.	8%	.	40%
COc1cc2[nH]c(=S)nc(NCCc3ccc(S(N)(=O)=O)cc3)c2cc1OC	-14%	2%	-13%	17%	0%
COCCCn1c(O)c(/C=C2\N=C(C#N)C(=Nc3ccc(C)cc3)O2)sc1=S	?	?	?	11µM*	?
CCn1cc(-c2cc(C(=O)O)c3ccccc3n2)cn1	-9%	?	?	-5%	5.6µM*
S=C(Nc1cccc(Cl)c1)N1CCN(Cc2ccccc2)CC1	-16%	-7%	?	-2%	10µM*
O=C(Nc1ccc(Br)cc1F)c1ccc2c(c1)OCCO2	.	.	?	.	7.9µM*
COc1cccc(-n2nc(C(=O)O)c3ccccc3c2=O)c1	-4%	-2%	-7%	-6%	7%
O=C(/C=C/c1cccc(Cl)c1)NCCCN1CCOCC1	.	.	0%	.	-13%
O=C(CNC(=S)NC(=O)c1cccc([N+](=O)[O-])c1)c1ccccc1	-7%	-6%	13µM*	-6%	7.1µM*
Cc1ccc(-c2cc(-c3ccccc3)c(C#N)c(Br)n2)cc1	-20%	-18%	-2%	-4%	-12%
CSc1ccc(CN2CCN(C(=O)CC(C)C)CC2)cc1	.	.	3%	.	-8%
C=CCc1cccc(/C=N/NC(=O)CCC(=O)Nc2ccc(F)cc2)c1O	-18%	?	1µM*	7%	1µM*
CCN(CC)C(=O)CSc1ncnc2c1nnn2-c1ccc(OC)cc1	-8%	-4%	11%	-14%	18%
COc1ccc(CNC(=O)COc2ccc(F)cc2)cc1	4%	-2%	-12%	0%	0%
COc1cccc(/C=C2\CCc3ccccc3C2=O)c1	-21%	-11%	11µM*	?	11µM*
COc1cc(/C=N/n2c(C3CCCCC3)n[nH]c2=S)cc(OC)c1O	.	.	-4%	.	-31%
c1ccc2[nH]c(CSc3nnc(-c4ccncc4)o3)nc2c1	-4%	-7%	0%	-8%	?
COc1ccc(Cn2c(/C=C/c3ccccc3)nc3ccccc32)cc1	-12%	9%	?	-10%	7.1µM*
O=C1CCCCCN1Cc1nnc(SCc2nc3ccccc3s2)n1-c1ccccn1	-16%	-10%	7.1µM*	?	2.5µM*
O=C(CSc1c2c(nc3ccccc13)CCC2)Nc1ccc(F)cc1F	-14%	-9%	.	?	.
CC(C)[C@@H](CC(=O)N[C@@H]1CCCC[C@H]1C(=O)N[C@H](CC(=O)N[C@@H](CCC(=O)O)CC(=O)O)Cc1ccccc1)NC(=O)C[C@H](Cc1ccccc1)NC(=O)[C@@H]1CCCC[C@H]1N	-9%	-1%	2%	-3%	34%
